Measured values taken from article PMC4336329 (PLoS ONE, 2015).
About 14,000 (4.5%) of roughly 310,000 compounds showed an effect of 50% or more. Effects have a minus sign here. For the sample, strong results were picked, then their nearest neighbours and some compounds at random.

Each molecule was assayed against human ether-à-go-go-related gene (hERG) potassium channel (human, UniProt Q12809) (assay: primary screen, population patch clamp on CHO cells stably expressing hERG; higher = less effect of the substance).
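Also: peak tail current of the secondary pulse compared with the same well before compound.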

Sequence of human ether-à-go-go-related gene (hERG) potassium channel (Q12809 whole entry, looked up): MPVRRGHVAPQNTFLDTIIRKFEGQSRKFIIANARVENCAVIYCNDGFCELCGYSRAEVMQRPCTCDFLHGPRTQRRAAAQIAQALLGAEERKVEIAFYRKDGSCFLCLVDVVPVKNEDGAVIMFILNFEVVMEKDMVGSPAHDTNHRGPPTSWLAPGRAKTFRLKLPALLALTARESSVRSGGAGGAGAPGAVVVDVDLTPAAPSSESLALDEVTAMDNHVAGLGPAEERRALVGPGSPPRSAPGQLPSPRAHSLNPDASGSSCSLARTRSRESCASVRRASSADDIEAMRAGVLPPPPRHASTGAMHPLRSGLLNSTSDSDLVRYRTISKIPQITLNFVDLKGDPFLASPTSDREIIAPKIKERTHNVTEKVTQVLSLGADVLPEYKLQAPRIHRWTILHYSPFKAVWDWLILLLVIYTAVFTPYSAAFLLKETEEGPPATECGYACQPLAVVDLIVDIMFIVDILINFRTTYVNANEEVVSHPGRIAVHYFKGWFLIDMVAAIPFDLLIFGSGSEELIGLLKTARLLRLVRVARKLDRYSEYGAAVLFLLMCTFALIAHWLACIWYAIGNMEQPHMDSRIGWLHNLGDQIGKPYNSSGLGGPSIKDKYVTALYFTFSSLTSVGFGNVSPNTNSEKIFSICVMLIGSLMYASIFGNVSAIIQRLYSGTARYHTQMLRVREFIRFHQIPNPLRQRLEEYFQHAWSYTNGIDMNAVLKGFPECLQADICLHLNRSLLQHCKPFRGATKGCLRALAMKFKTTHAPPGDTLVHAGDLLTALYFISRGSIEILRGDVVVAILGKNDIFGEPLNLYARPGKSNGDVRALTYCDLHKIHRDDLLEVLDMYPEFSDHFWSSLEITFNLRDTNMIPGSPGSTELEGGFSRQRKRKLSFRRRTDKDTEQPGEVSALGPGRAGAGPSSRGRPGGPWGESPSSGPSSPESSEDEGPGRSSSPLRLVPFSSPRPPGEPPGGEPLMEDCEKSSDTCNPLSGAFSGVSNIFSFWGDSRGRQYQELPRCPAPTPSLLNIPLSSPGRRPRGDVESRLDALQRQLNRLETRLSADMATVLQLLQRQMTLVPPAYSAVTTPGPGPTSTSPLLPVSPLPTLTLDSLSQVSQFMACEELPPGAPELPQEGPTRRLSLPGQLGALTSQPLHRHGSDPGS

| SMILES | hERG current change (%, negative = inhibition) at 10uM [%] |
| --- | --- |
| Cc1ccccc1OCC(O)Cn1c2ccccc2c2ccccc21 (centres unmarked) | 2.67 |
| CC(C)Cn1c(-c2ccco2)csc1=Nc1cccnc1 | 8.45 |
| COc1cccc(Cn2c(Oc3cccc(C)c3)nc3c2c(=O)n(C)c(=O)n3C)c1 | -9.7 |
| CC(=O)NC(C)c1cc(Cl)c2ccccc2c1O (centres unmarked) | 1.04 |
| CC(=O)c1c(N2CCN(c3ccccc3)CC2)nc(=S)n(-c2ccccc2)c1C | -20.1 |
| COc1ccc(C2(C)NC(=O)N(CC3CCCCC3)C2=O)cc1 (centres unmarked) | 9.8 |
| CN(CC(=O)OCC(=O)c1c(N)n(C)c(=O)n(C)c1=O)S(=O)(=O)c1ccc(Cl)cc1 | -69.3 |
| O=C(O)CCCCC1SCC2NC(=O)NC21 (centres unmarked) | 3.46 |
| COc1cccc(N2CCN(C(=O)c3cc(C)oc3C)CC2)c1 | 6.8 |
| O=C(CSc1nc(-c2ccc(F)cc2)cs1)N1CCOCC1 | -25.4 |
| Fc1ccc(CSc2ccc3nnc(-c4cccnc4)n3n2)cc1 | -71.5 |
| O=C(NCC(=O)N1CCN(C(c2ccccc2)c2ccccc2)CC1)c1ccc(Br)o1 | 8.38 |
| Cc1ccccc1C(=O)NC1CCN(CC(=O)Nc2ccccc2Cl)CC1 | -14.4 |
| Cc1ccc(S(=O)(=O)CCC(=O)OCC(=O)NCc2ccc(Cl)cc2)cc1 | 36.8 |
| O=C(O)c1cc(-n2[nH]c(=O)c3ccccc3c2=O)ccc1Cl | 21.3 |
| COc1ccc(-n2ncc(C(=O)N3CCN(c4ccc(F)cc4)CC3)c2C)cc1 | -22.6 |
| O=C(Cc1cccs1)N1CCCC(c2nc3c(nnn3Cc3cccc(Cl)c3)c(=O)[nH]2)C1 (centres unmarked) | -55.6 |
| COC(=O)c1cccc(NC(=O)CC2C(=O)NCCN2C(=O)Nc2cc(C)cc(C)c2)c1 (centres unmarked) | 11 |
| COCc1ccc(C(=O)N2CCC(CCC(=O)Nc3cccc(C)c3)CC2)s1 | -15.1 |
| C/C(CC(=O)Nc1cccc2c1CCCC2)=N\NC(=O)c1cccc2ccccc12 | -7.31 |
| CN1CCN(CC(=O)Nc2cc(N(C)C)nc3ccccc23)CC1.Cl | 8.25 |
| Cc1nc2cc(C(F)(F)F)ccc2n1C1CCN(Cc2nnnn2Cc2ccc3c(c2)OCO3)CC1 | -54.1 |

| SMILES | hERG current change (%, negative = inhibition) at 10uM [%] |
| --- | --- |
| Cc1ccc2cccc(Oc3ccc([N+](=O)[O-])cc3[N+](=O)[O-])c2n1 | -7.96 |
| CC(=O)NCCn1c(C)cc2ccccc21 | -55.1 |
| OC1CN=C2CCCc3c2n(c2ccc(Cl)cc32)C1 (centres unmarked) | -72.3 |
| COc1cccc(CNC(=O)CCC2CCCN(c3cc(C)nc(N4CCCC4)n3)C2)c1 (centres unmarked) | -75 |
| CCOC(=O)N1CCC(N(CCCOC)C(=O)Nc2ccc(CC)cc2)CC1 | -48.6 |
| O=C(NC(=S)NCCO)c1sc2ccccc2c1Cl | -0.142 |
| CCn1nc(C)c(CN2CCC(n3nccc3NC(=O)CCCc3ccccc3)CC2)c1C | -60.1 |
| N#C/C=C(/N)N1CCN(c2ccc(Cl)c(Cl)c2)CC1 | -73.9 |
| CCc1cccc(CC)c1NC(=O)COC(=O)Cc1ccsc1 | 21.2 |
| COc1ccc(OC)c(/C=C/C(=O)OCC(=O)Nc2ccc3c(c2)OCCO3)c1 | 15.9 |
| C/C(=N\N1CCCCC1c1cccnc1)c1c(O)n(C2CCCCC2)c(=S)[nH]c1=O (centres unmarked) | 0.0734 |
| COc1ccc(C(=O)C(C)OC(=O)c2nc3nccc(C)n3n2)cc1 (centres unmarked) | 2.98 |
| COc1ccc(C(=O)C2CCCN(C(=O)CCc3ccccn3)C2)c(C)c1 (centres unmarked) | -14.7 |
| COc1ccc(OC)c(N2Cc3ccccc3C2)c1 | 12 |
| CC(=O)NCCn1c(SCC(=O)c2ccccc2)nc2ccccc2c1=O | -29.9 |
| Cc1cc(=O)[nH]c(N/N=C/C(C)c2ccccc2)n1 (centres unmarked) | 7.54 |
| CCOC(=O)C1C(=O)NC(c2ccccc2)=NC1c1ccc(O)c(OC)c1 (centres unmarked) | 9.11 |
| Cc1ccc(NC(=O)N/C=C/c2ccco2)cc1C | -1.57 |
| O=C(O)C(=O)O.c1csc(-c2nnc(N3CCCCCC3)c3ccccc23)c1 | -20.9 |
| Cc1cccc(N2CC(C(=O)Nc3nnc(SCCN4CCOCC4)s3)CC2=O)c1 (centres unmarked) | 0.559 |
| Cc1sc2nc(CSc3ncn[nH]3)[nH]c(=O)c2c1C | 33.7 |
| O=C(C1CCN(c2ccc(N3CCOCC3)nn2)CC1)N1CCN(c2ccc(F)cc2)CC1 | -47.4 |

| SMILES | hERG current change (%, negative = inhibition) at 10uM [%] |
| --- | --- |
| S=C(Nc1ccc(Br)cc1)N1CCN(C2CCCCC2)CC1 | -17.3 |
| Cc1ccc(Nc2ncccc2C(N)=O)cc1 | 19.5 |
| CCN1CCN(CC(=O)c2c(C)n(Cc3ccccc3)c3ccc(OC)cc23)CC1 | -41.3 |
| Cc1ccc(S(=O)(=O)N2CCC(=O)N(C(COCc3ccc(Cl)cc3)C(C)C)CC2)cc1 (centres unmarked) | -51.7 |
| CCC(CC)C(=O)N1CC(=O)Nc2ccc(F)cc2C1c1ccccc1 (centres unmarked) | -11.4 |
| CC(=O)c1cccc(CN2CCC(CO)(Cc3ccccc3)CC2)c1 | -22.9 |
| COc1ccc(Cl)cc1NS(=O)(=O)c1cccc(C(=O)NCC(C)(C)N2CCOCC2)c1 | -12.6 |
| O=C(Cc1ccc([N+](=O)[O-])cc1)OCc1ccc([N+](=O)[O-])cc1 | 19.2 |
| O=C(Cc1c(F)cccc1Cl)Nc1ccccc1C(=O)N1CCOCC1 | 3.32 |
| O=C(CN1CCN(Cc2ccc(Cl)cc2)CC1)N/N=C/c1cccs1 | -67.2 |
| O=C(Cn1cc(C(F)(F)F)ccc1=O)N/N=C/c1ccccc1O | -7.65 |
| COc1cc(OC)cc(C(=O)N[C@H](C(=O)Nc2ccc3c(c2)OCO3)C(C)C)c1 | 11 |
| C/C(=N\NC(=O)C(C)Nc1cccc(Cl)c1)c1ccc([N+](=O)[O-])cc1 (centres unmarked) | -50.5 |
| Cc1ccc(S(=O)(=O)N2CCN(Cc3nc4sc5c(c4c(=O)[nH]3)CCCC5)CC2)cc1 | -21.3 |
| O=C(O)c1c2c(nc3ccc(S(=O)(=O)N4CCC(C(=O)NC5CCCC5)CC4)cc13)CCCCC2 | 9.65 |
| Cc1cc(CNC(=O)c2cccc(OC3CCN(S(=O)(=O)N(C)C)CC3)c2)on1 | 0.225 |
| O=C(CN1CCOCC1)Nc1cc(C(F)(F)F)ccc1Cl | -0.356 |
| O=C(NCC1CCCO1)c1cccc(Oc2ccc([N+](=O)[O-])cc2Cl)c1 (centres unmarked) | -72.6 |
| CCCc1cc(=O)oc2cc(C)cc(OC(C)C(=O)NCc3cccnc3)c12 (centres unmarked) | -47.3 |
| CCOC(=O)c1c(-c2ccc(C)o2)csc1NC(=O)COC(=O)c1cccs1 | -12 |
| CCCCN(C(=O)CN1C(=O)C2CC=CCC2C1=O)c1c(N)n(CCC)c(=O)[nH]c1=O (centres unmarked) | 4.14 |
| O=C(c1ccc(=O)[nH]c1)N1CCN(S(=O)(=O)c2cc(C(F)(F)F)ccc2Cl)CC1 | -13.4 |

| SMILES | hERG current change (%, negative = inhibition) at 10uM [%] |
| --- | --- |
| COc1cc(CN2CCC(CO)(CCOc3ccccc3)CC2)cc(OC)c1OC | -38.3 |
| Cl.Clc1ccccc1CN1CCN(/N=C/c2ccncc2)CC1 | -24.3 |
| O=C(CC1C(=O)NCCN1Cc1cccc(F)c1)NC1CCC1 (centres unmarked) | -3.12 |
| O=C(Nc1cccc2ccccc12)C12CC3CC(C1)CC(n1cnc([N+](=O)[O-])n1)(C3)C2 | -44.5 |
| O=C(NCc1cccs1)c1cc(-c2ccccc2)nn1CC1CC(c2cccnc2)=NO1 (centres unmarked) | -51.8 |
| CCOC(=O)c1ccc(CS(=O)c2ccc(Cl)cc2)o1 (centres unmarked) | -3.47 |
| C=CCc1cccc(/C=N/NC(=O)CNc2ccccc2)c1O | -2.16 |
| O=C(CC1SC(N2CCCC2)=NC1=O)Nc1ccc(C(=O)N2CCCC(C(F)(F)F)C2)cc1 (centres unmarked) | 18.8 |
| CCCCn1nc(C(=O)Nc2ccccc2N2CCCC2)c2ccccc2c1=O | -9.4 |
| COc1ccc(NC(=O)C2CCCN(S(=O)(=O)c3ccc4c(c3)CC(C)N4C(C)=O)C2)cc1 (centres unmarked) | 24.3 |
| Cn1c(SCC(=O)N/N=C/C=C\c2ccccc2[N+](=O)[O-])nc2ccccc21 | 10.4 |
| O=C(NCc1nnc(SCC(=O)N2CCCC2)o1)c1ccco1 | -7.2 |
| Cn1c(CO)c(-c2ccccc2)c2cc([N+](=O)[O-])ccc21 | 10.2 |
| CCN(CC)CCN(Cc1cc2cc3c(cc2[nH]c1=O)OCO3)C(=S)NCC(C)C | -55.1 |
| COc1ccc(-c2nc(CSCC(=O)NCc3ccc4c(c3)OCO4)c(C)o2)cc1 | -6.05 |
| COc1ccc(N2CCN(C(=O)C3(S(=O)(=O)c4ccc(C)cc4)CC3)CC2)cc1 | -53.7 |
| CCOc1ccc(CCNC(=O)CN(C)S(=O)(=O)c2cccc3nsnc23)cc1OCC | -9.79 |
| CCOC(=O)c1c(NC(=O)CSc2nnc(CNc3ccc(OC)cc3)n2C)sc(C)c1C | -21.7 |
| CS(=O)(=O)c1ccccc1C(=O)NC1CCCc2ccccc21 (centres unmarked) | 66.1 |
| Cc1ccc(C2=NN(S(=O)(=O)c3ccccc3)C(c3ccco3)C2)cc1 (centres unmarked) | 8.53 |
